From ChEMBL document CHEMBL1961873, “Compounds: GSK PKIS; Assays: Nanosyn kinase panel” (2012) come the findings set out here.

For assay [1], the system named is Proto-oncogene tyrosine-protein kinase receptor Ret (Homo sapiens), P07949 [Y791F]. The note with it: at 1 µM.
Assay [2] addresses Macrophage-stimulating protein receptor (Homo sapiens) (UniProt Q04912). The note with it: at 0.1 µM.
Assay [3] has the same target. The settings on record: at 1 µM.
Assay [4] has as its target Proto-oncogene tyrosine-protein kinase ROS (Homo sapiens) (UniProt P08922). The note with it: at 0.1 µM.
Assay [5] shares this target. The settings on record: at 1 µM.
Assay [6] concerns the target Proto-oncogene tyrosine-protein kinase Src (Homo sapiens) (UniProt P12931). The note with it: at 0.1 µM.
Assay [7] shares this target. The settings on record: at 1 µM.
Assay [8] concerns the target Tyrosine-protein kinase Srms (Homo sapiens) (UniProt Q9H3Y6). The settings on record: at 0.1 µM.
For assay [9] the target is unchanged. The note with it: at 1 µM.
Assay [10] has as its target Tyrosine-protein kinase SYK (Homo sapiens) (UniProt P43405). The note with it: at 0.1 µM.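 Note: reported percentages are mean inhibition values for SYK.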

Each structure is given as a SMILES string.

Chain of Proto-oncogene tyrosine-protein kinase receptor Ret (Homo sapiens), P07949 [Y791F] (P07949 whole entry Y791F): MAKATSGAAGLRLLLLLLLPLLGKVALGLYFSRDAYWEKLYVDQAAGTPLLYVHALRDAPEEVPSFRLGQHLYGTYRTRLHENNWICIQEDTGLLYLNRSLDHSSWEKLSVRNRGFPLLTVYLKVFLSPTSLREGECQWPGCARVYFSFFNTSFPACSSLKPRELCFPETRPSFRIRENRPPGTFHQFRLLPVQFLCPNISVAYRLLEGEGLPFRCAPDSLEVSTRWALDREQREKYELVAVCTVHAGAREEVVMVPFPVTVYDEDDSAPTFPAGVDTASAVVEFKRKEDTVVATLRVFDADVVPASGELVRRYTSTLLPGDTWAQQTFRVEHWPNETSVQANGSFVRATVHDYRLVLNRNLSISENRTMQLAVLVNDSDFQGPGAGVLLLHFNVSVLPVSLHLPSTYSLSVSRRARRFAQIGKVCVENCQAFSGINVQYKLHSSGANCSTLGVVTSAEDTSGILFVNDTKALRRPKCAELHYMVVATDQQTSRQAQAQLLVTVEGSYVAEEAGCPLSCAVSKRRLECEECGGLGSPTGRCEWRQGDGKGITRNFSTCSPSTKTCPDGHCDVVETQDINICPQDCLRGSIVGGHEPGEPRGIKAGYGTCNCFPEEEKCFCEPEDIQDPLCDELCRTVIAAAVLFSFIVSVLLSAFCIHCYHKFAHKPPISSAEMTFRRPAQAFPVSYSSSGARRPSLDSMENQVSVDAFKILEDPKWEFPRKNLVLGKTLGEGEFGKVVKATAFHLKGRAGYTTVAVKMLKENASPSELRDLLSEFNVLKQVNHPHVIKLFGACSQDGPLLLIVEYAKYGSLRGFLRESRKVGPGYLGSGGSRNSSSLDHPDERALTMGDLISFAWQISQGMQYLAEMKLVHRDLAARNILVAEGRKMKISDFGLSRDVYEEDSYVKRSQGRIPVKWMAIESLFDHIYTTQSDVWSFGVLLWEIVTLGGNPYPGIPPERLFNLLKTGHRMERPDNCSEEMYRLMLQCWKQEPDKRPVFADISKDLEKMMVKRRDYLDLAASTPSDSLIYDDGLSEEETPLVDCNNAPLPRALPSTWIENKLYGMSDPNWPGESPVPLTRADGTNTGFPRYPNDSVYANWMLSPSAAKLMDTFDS
Chain of Macrophage-stimulating protein receptor (Homo sapiens) (Q04912 25-304 limits assumed): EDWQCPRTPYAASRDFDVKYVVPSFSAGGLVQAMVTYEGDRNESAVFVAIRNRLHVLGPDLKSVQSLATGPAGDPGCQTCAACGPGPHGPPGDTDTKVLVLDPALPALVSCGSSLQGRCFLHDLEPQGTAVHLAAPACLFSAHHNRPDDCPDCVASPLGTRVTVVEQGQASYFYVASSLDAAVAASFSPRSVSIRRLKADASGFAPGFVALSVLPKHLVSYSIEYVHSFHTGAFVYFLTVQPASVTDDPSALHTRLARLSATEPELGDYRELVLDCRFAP
Chain of Macrophage-stimulating protein receptor (Homo sapiens) (Q04912 310-1400 limits assumed): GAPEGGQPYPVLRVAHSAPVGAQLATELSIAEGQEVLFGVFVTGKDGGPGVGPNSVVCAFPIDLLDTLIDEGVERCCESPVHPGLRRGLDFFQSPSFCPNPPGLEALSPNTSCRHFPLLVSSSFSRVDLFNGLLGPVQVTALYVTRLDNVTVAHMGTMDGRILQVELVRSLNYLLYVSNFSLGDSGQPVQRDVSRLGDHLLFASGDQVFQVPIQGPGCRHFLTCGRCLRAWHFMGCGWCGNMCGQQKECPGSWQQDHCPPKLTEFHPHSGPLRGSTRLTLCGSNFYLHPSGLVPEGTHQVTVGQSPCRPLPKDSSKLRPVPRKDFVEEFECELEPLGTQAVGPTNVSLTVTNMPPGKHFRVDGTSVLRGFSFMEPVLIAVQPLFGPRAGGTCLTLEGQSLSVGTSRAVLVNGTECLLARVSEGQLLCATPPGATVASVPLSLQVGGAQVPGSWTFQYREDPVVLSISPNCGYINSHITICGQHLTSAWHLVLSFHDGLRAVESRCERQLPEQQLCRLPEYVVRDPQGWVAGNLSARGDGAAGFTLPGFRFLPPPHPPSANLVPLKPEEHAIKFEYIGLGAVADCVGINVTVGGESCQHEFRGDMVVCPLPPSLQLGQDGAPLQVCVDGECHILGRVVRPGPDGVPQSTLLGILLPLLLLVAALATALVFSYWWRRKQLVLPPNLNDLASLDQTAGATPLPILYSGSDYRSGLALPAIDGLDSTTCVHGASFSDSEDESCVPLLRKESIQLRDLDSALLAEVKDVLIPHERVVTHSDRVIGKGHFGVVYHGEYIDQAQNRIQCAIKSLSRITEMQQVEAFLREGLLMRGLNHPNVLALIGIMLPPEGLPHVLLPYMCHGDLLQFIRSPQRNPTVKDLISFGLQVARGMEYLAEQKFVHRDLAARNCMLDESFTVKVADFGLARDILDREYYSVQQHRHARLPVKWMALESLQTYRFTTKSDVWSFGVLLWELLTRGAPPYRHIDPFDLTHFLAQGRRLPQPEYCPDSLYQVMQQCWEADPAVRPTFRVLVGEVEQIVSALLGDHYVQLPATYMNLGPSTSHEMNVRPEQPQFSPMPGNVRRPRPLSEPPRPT
Chain of Proto-oncogene tyrosine-protein kinase Src (Homo sapiens) (P12931 2-536 limits assumed): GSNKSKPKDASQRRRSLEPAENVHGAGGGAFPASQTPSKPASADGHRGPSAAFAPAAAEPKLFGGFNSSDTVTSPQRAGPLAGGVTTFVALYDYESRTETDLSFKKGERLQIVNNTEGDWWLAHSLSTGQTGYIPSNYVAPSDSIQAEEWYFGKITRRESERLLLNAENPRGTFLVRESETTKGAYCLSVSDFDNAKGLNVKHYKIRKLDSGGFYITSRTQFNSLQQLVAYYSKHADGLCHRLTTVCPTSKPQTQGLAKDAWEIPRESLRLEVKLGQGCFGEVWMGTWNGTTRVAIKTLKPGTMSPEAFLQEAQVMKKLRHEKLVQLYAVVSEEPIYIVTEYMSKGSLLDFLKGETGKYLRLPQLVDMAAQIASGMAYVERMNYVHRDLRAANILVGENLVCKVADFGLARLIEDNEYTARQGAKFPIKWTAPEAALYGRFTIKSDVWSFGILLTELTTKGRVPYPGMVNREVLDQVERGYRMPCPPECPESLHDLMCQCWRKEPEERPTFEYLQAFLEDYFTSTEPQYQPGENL
Chain of Tyrosine-protein kinase Srms (Homo sapiens) (Q9H3Y6 whole entry): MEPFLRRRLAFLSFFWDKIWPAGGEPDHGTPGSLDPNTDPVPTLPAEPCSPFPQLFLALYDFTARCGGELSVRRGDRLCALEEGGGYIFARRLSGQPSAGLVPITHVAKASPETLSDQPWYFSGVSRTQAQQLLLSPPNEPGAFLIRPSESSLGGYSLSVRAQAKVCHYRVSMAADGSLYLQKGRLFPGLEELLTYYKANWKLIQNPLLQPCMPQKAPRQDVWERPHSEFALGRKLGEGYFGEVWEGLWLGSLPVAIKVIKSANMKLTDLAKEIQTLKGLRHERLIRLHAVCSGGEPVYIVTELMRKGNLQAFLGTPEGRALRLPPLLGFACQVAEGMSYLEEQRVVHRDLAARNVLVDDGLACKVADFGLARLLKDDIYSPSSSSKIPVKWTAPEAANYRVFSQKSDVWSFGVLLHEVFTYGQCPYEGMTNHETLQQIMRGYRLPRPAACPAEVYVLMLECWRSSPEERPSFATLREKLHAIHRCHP

By inhibition is commonly meant the drop in the measured response relative to a control, in per cent. In the case of `N#Cc1c(NC(=O)CN2CCOCC2)sc2c1CCCC2`, the inhibition in assay [1] was 8.63%; in [2], -0.19%; in [3] it was 6.37%; in assay [4], 6.7%; in assay [5] it was 13%; in [6], -1.56%. Also, the inhibition in assay [7] is 7.9%; in [8] it was -1.35%; in [9], 0.73%; in [10] it was -0.42%.

On to `COc1cc(/C=N/Nc2ncnc3[nH]ncc23)ccc1O`, for which the inhibition was 80.9% in assay [1]; -1.46% in assay [2]; 17% in [3]; 5.97% in [4]; 27% in [5]; 27.9% in assay [6]. Further, the inhibition in assay [7] was 83.2%; in assay [8], -0.95%; in assay [9], 6.55%; in [10], -7.54%.

Consider `CCN(CC)S(=O)(=O)c1ccc(OC)c(Nc2ncc(-c3ccccc3)o2)c1`, for which the inhibition in [1] is 35.7%; in assay [2] it was 4%; in [3], -1.9%; in [4], 1.91%; in assay [5], 19%; in assay [6], 9.87%. Besides, the inhibition was determined as 56.4% in assay [7], 1.97% in [8], 3.53% in [9] and 0.84% in assay [10].

With `COC(=O)Nc1nc2ccc(Oc3ccc(NC(=O)Nc4cccc(Cl)c4)cc3)cc2[nH]1`, the inhibition came to 79.7% in assay [1]; 2.59% in assay [2]; 6.24% in assay [3]; 1.51% in [4]; 2.59% in assay [5]; 4.21% in [6]. The inhibition in assay [7] was 1.43%; in [8] it was -2.84%; in [9], -1.42%; in assay [10], 0.41%.

On to `[O-][S+]1CCN(Cc2ccc(-c3ccc4ncnc(Nc5ccc(OCc6cccc(F)c6)c(Cl)c5)c4c3)o2)CC1`, for which the inhibition in [1] was 9.63%; in assay [2], 3.82%; in assay [3], 6.8%; in assay [4], 4.15%; in assay [5], 2.36%; in assay [6], 8.56%. In addition, the inhibition in assay [7] was 10.2%; in assay [8] it was 0.4%; in assay [9] it was -1.62%; in [10], 2.13%.

For `CCn1c(-c2nonc2N)nc2ccccc21`, the inhibition in [1] was 3.18%; in assay [2], 1.17%; in [3], 2.21%; in assay [4], 9.11%; in [5], 15.9%; in assay [6], 11.4%. The inhibition turned out to be 6.84% in assay [7], 1.09% in assay [8], 2.1% in [9] and 0.68% in assay [10].

Regarding `COc1ccc2[nH]c3c4[nH]c5ccc(OC)cc5c4c4c(c3c2c1)C(=O)NC4=O`, the inhibition in assay [1] was 67.3%; in assay [2], 6.28%; in assay [3], 16.9%; in assay [4], 55.8%; in [5], 79.1%; in [6] it was -1.01%. Moreover, the inhibition in assay [7] was 20.4%; in assay [8] it was 3.34%; in assay [9], 15.6%; in assay [10], -7.81%.

In the case of `Nc1nc(-c2cccc(Cl)c2)c(-c2ccc3ncccc3n2)s1`, the inhibition in assay [1] came out at 15.2%; in assay [2] it was 4.75%; in [3] it was 10.5%; in assay [4] it was 6.74%; in assay [5], 11.4%; in assay [6] it was 4.18%. The inhibition in assay [7] is 13.6%; in assay [8], -1.79%; in [9], -1.08%; in assay [10] it was -2.15%.

For the molecule `Nc1ncc(-c2cccc(S(N)(=O)=O)c2)c2scc(-c3ccc(F)c(Cl)c3)c12`, the inhibition in assay [1] is 50.2%; in [2], 1.48%; in assay [3] it was 15.8%; in assay [4], -0.54%; in assay [5], 6.78%; in assay [6], 19.6%. Also, the inhibition was 57.1% in [7], -1.03% in assay [8], 6.75% in assay [9] and 0.28% in assay [10].

`O=S(=O)(CCNCc1ccc(-c2ccc3ncnc(Nc4ccc(OCc5cccc(F)c5)c(Cl)c4)c3c2)o1)c1ccccc1`: the inhibition in [1] came out at 15.4%; in assay [2], 1.71%; in assay [3] it was 2.9%; in [4], 4.44%; in assay [5], 6.24%; in assay [6], 9.13%. For the same molecule, the inhibition was 8.52% in [7], -1.84% in [8], -3.16% in assay [9] and -4.56% in [10].

For `COc1ccc(-c2cc(-c3c[nH]nc3-c3ccccn3)ccn2)cc1`, the inhibition in assay [1] stood at 17.4%; in assay [2], 2.4%; in [3], 21.3%; in [4] it was 3.05%; in [5], 8.62%; in assay [6], 0.76%. In addition, the inhibition in assay [7] was 11.1%; in [8], -2.06%; in assay [9], 0.71%; in [10] it was -6.85%.

As for `CCNC(=O)O[C@H]1CN[C@H](C#Cc2cc3ncnc(Nc4ccc(OCc5cccc(F)c5)c(Cl)c4)c3s2)C1`, the inhibition is 2.83% in assay [1]; 3.96% in assay [2]; 3.52% in assay [3]; 4.68% in [4]; 3.52% in assay [5]; 0.25% in assay [6]. In addition, the inhibition in [7] was 6.91%; in assay [8] it was -0.91%; in assay [9], -2.79%; in assay [10] it was -1.96%.

With `CC(=O)NCc1cccc(C#Cc2cncnc2Nc2ccc(OCc3cccc(F)c3)c(Cl)c2)c1`, the inhibition in [1] was 3.42%; in [2], 5.44%; in assay [3] it was 5.62%; in assay [4], 3.92%; in assay [5] it was 4.54%; in assay [6], 0.53%. For the same molecule, the inhibition in [7] is 2.01%; in [8] it was 0.33%; in [9], -1.05%; in assay [10] it was -2.37%.

Take `COc1cccc(-n2ncc3c(N/N=C/c4ccc(F)cc4)ncnc32)c1`: the inhibition in assay [1] worked out at 18.6%; in assay [2] it was 3.4%; in assay [3], 13.7%; in assay [4], 3.85%; in assay [5], 8.02%; in assay [6] it was 14.6%. Moreover, the inhibition was 49.2% in [7], -1.01% in [8], 3.9% in assay [9] and -4.34% in [10].

On to `NS(=O)(=O)c1ccc(Nc2ncc(-c3ccccc3)o2)cc1`, for which the inhibition in assay [1] was found to be 7.3%; in [2], 4%; in assay [3], 6.45%; in [4] it was 3.2%; in assay [5], 13.1%; in [6], 1.97%. The inhibition is 18.3% in assay [7], -0.76% in assay [8], 0.22% in [9] and 3.95% in [10].

In the case of `Nc1nc(-c2ccc(F)cc2)c(-c2ccc3ncccc3n2)s1`, the inhibition in [1] is 14%; in assay [2], -8.7%; in assay [3] it was 7.82%; in assay [4] it was 4.44%; in [5] it was 15.8%; in assay [6], -1.89%. Besides, the inhibition in [7] was 14.2%; in [8] it was 0.67%; in assay [9] it was 3.74%; in assay [10] it was -1.32%.

For `CCn1cc(-c2ccnc3[nH]ccc23)c(-c2cccc(NC(=O)Nc3ccc(OCc4ccccc4)cc3)c2)n1`, the inhibition is 11.9% in assay [1]; -0.2% in [2]; 23.8% in assay [3]; 1.33% in assay [4]; 0.45% in assay [5]; 1.17% in assay [6]. The inhibition is 6.43% in assay [7], -1.11% in assay [8], -1.61% in assay [9] and -1.9% in assay [10].
